Measured values taken from PubChem BioAssay AID1835 (Johns Hopkins Ion Channel Center, 2009).
The campaign covered roughly 2,400 compounds. About 750 (31%) were called active. This is one part of the list. Unmarked numbers belong to inactive results.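 The calls were made as follows: active = median signal gain over dofetilide-blocked control wells reaching their mean plus 3 SD, so readout 1 at least 0; inactive = the rest.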

molecular target: Voltage-gated inwardly rectifying potassium channel KCNH2 (Homo sapiens) (UniProt Q12809); assay: hERG protection against dofetilide inhibition, confirmation, cell-based, thallium flux, duplicate retest, dofetilide IC70 (AID 1835); conditions: hERG cell line, FluxOR thallium flux, dofetilide-blocked; at 10 µM; stronger effect = higher value
Sequence (Q12809 whole entry, looked up): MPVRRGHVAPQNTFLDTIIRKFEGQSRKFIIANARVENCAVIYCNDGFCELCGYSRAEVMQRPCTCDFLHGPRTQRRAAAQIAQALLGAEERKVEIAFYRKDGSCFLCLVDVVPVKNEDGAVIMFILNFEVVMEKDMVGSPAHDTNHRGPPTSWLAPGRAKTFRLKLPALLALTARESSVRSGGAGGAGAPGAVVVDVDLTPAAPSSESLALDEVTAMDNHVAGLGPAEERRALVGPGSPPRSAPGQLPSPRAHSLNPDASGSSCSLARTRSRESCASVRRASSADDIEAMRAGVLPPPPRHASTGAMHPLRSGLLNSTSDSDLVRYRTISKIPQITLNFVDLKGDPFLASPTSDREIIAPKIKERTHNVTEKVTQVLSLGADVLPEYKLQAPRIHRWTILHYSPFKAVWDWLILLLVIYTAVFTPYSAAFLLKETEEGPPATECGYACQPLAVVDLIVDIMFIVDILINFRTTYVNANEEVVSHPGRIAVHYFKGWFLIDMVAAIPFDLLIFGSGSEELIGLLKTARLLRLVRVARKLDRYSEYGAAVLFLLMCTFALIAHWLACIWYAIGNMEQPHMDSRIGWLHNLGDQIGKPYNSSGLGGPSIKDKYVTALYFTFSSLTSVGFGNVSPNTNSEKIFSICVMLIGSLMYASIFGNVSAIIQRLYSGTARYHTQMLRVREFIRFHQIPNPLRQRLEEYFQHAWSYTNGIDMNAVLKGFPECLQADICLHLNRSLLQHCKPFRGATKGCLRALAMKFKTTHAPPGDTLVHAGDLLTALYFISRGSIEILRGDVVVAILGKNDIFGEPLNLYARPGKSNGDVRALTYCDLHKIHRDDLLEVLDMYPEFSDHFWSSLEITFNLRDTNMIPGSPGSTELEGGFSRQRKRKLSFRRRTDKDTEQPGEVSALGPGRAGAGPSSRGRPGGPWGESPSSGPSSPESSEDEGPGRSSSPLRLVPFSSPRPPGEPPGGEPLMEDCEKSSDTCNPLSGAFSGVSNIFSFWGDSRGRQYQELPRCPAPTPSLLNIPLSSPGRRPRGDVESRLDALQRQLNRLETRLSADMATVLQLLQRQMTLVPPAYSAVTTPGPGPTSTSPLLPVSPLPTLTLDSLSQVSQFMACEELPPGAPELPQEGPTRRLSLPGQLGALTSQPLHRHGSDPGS

| Compound | activity increase over dofetilide control, less the hit threshold |
| --- | --- |
| Cc1nnc(SCc2cc(=O)oc3cc(O)ccc23)n1Cc1ccccc1 | 12% (active) |
| Cc1ccccc1NC1=NC(=S)N(c2ccccc2)C12CCCCC2 | 22% (active) |
| COc1ccc(-n2c(=S)[nH]c3ccccc3c2=S)cc1 | -12% |
| O=C(Nc1nc(=O)c2ccccc2s1)c1ccc(Cl)cc1 | 46% (active) |
| COc1cccc(C=NCCCN=Cc2cccc(OC)c2O)c1O | 9% (active) |
| Cc1cccc(NC(=O)C(=O)NNC(=O)c2ccc(C(C)(C)C)cc2)c1 | 83% (active) |
| Cc1nc2scc(C)n2c(=O)c1S(=O)(=O)Nc1ccc(N2CCOCC2)cc1 | -7% |
| CCC(C)Sc1nc2c([nH]c3ccccc32)c(=O)n1C (configuration not stated) | -5% |
| Cc1ccc(NC(=O)c2noc3c2CCC3)cc1C | -11% |
| O=C(CCNS(=O)(=O)c1ccc(Cl)cc1)OCC(=O)N1CCN(C(=O)c2ccco2)CC1 | -17% |
| O=C(NC(=S)N1CCN(c2ccccc2)CC1)c1c(F)cccc1F | -9% |
| O=C(NC(=S)Nc1ccc(N2CCOCC2)c(Cl)c1)c1sc2ccccc2c1Cl | 15% (active) |
| Cc1ccc(NC(=O)c2c([N+](=O)[O-])c(C(C)(C)C)nn2C)cc1 | -1% |
| Cc1nnc(SCC(=O)Nc2nccs2)n1N | -22% |
| COc1cc(-c2nnc(SCC(=O)O)n2-c2ccccc2)cc(OC)c1OC | -9% |
| O=c1c2cc(Cl)ccc2nc(-c2ccccc2)n1O | 18% (active) |
| Cc1ccc(-c2nc(CS(=O)(=O)CC(=O)NCCN3CCOCC3)c(C)o2)cc1 | -13% |
| CC(C)(C)c1ccc(Cn2nc(CC(=O)O)c3ccccc3c2=O)cc1 | -9% |
| N#Cc1cccc(NC(=O)c2nc(-c3ccccc3)n(-c3ccccc3)n2)c1 | -18% |
| S=c1nc[nH]c2c1sc1nc(N3CCOCC3)c3c(c12)CCCC3 | 58% (active) |
| O=C(Nc1nnc(-c2ccccc2)o1)c1ccc(Cl)cc1 | -19% |
| CC1=NN(c2ccccc2)C(=O)/C1=C/c1ccc(-c2ccc(C)c(C(=O)O)c2)o1 | -18% |
| Cc1ccc(C(=O)NC(=S)N(C)C2CCCCC2)cc1Br | -5% |
| Cc1ccc2[nH]c(C(=O)O)c(-c3ccccc3)c2c1 | -16% |
| CSc1nc2c(c(=O)[nH]1)C(c1ccc(Br)cc1)CC(=O)N2 (configuration not stated) | 25% (active) |
| CCC(C)NC(=O)Cn1nc(C(F)(F)F)c2c1CCCC2 (configuration not stated) | -7% |
| O=C(NN1C(=O)C2C(c3ccccc3)C=CC(c3ccccc3)C2C1=O)c1cccc(Br)c1 (configuration not stated) | -54% |
